The structures appear in SMILES notation. The source made the active and inactive calls. Unless noted, how the calls were made is not given here.

Assay [1] in a line: anti-His antibody binders, primary screen, artefact control for SMM control protein annotation, biochemical, small-molecule microarray, 635 nm fluorescence (AID 1128).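 Further: score merges feature fluorescence with signal-to-noise for each printed compound spot.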 The settings on record: anti-His Alexa647 antibody binding, higher = more signal.
The subject of assay [2] is Human papillomavirus type 1a E7 protein (residues 1-88). The assay is described as follows: HPV1a E7 small-molecule binders, primary screen, biochemical, small-molecule microarray, residues 1-88, 635 nm (AID 1129). The conditions noted are these: small-molecule microarray binding, fluorescence 635 nm; higher = more signal.
The target of assay [3] is Focal adhesion kinase 1 (Homo sapiens) (UniProt Q05397). The assay is described as follows: small-molecule microarray binders of FAK, primary screen, biochemical, 635/667 nm fluorescence, BSA, DTT (AID 1130).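 Further: composite of spot emission at 667 nm and signal to noise over triplicate slides.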 The settings on record: PTK2 binding, 635 nm fluorescence, higher = more signal.
For assay [4], the system named is Fibrinogen (Alexa647-labelled). The assay is described as follows: fibrinogen binders on compound microarrays, profiling panel, artefact control for SMM control-protein annotation, biochemical, small-molecule microarray, 635/667 nm fluorescence (AID 1131).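 Further: z-score merges 667 nm fluorescence with per-spot signal-to-noise over triplicate slides.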 The settings on record: fibrinogen-A647 binding fluorescence, higher = more signal.
Assay [5] has as its target Follistatin (Homo sapiens) (UniProt P19883). The assay is described as follows: follistatin binders on small-molecule microarrays, primary screen, biochemical, small-molecule microarray, 635/667 nm fluorescence (AID 1132). The settings on record: FST binding, 635 nm fluorescence, higher = more signal.
Assay [6] deals with Fibroblast growth factor 2 (Homo sapiens) (UniProt P09038). The assay is described as follows: FGF2 binders on small-molecule microarrays, primary screen, biochemical, small-molecule microarray, 635/667 nm fluorescence (AID 1133). The settings on record: small-molecule microarray binding, FGF2, fluorescence 635/667; higher = more signal.
Assay [7] is described as follows: mitochondrial membrane potential change in A549 cells, profiling panel, cell-based, JC-1 fluorescence, basal, 24 h, 100 nL (AID 1138).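 Further: A549 lung adenocarcinoma cells under basal conditions with no added stimulus; test concentration not given here.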 The conditions noted are these: higher = more signal.
The subject of a further assay is Lefty1. The assay is described as follows: Lefty1 binders on small-molecule microarrays, primary screen, biochemical, small-molecule microarray, 635/667 nm fluorescence (AID 1139). The conditions noted are these: small-molecule microarray binding, fluorescence 635/667; higher = more signal.
Assay [8] relates to wheat germ agglutinin (Triticum aestivum), Alexa647-labelled. The assay is described as follows: wheat germ agglutinin binders on compound microarrays, profiling panel, artefact control for SMM control-protein annotation, biochemical, small-molecule microarray, 635/667 nm fluorescence (AID 1140).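 Further: score merges 667 nm feature emission with signal to noise over triplicate slides.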 The conditions noted are these: WGA-A647 binding, 635 nm fluorescence, higher = more signal.

Assay [9] addresses Luciferin 4-monooxygenase (Photinus pyralis) (UniProt P08659). The assay is described as follows: firefly luciferase enzyme inhibitors, primary screen, biochemical, luminescence, purified enzyme, 2006 set (AID 1141).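 Further: cell-free assay with purified firefly luciferase at 100 ng per well in PBS; test concentration not given here.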 The settings on record: SteadyGlo luminescence, 30 min, higher = more signal, called active from +8 up or from −8 down.
In assay [10] the test system is Wnt5a (protein binding on small-molecule microarray). The assay is described as follows: Wnt5a binders on small-molecule microarray, primary screen, biophysical, 635/667 nm fluorescence (AID 1142).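 Further: fluorescence read at 667 nm with signal to noise per printed feature.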 The settings on record: 635 nm fluorescence, higher = more signal.
A short description of assay [11]: cell viability in Huh7 cells, primary screen, cytotoxicity control for HCV replication inhibitor project, CellTiter-Glo luminescence, basal, 48 h (AID 1143).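 Further: Huh7 hepatoma cells carrying a hepatitis C replication reporter with no stimulus; test concentration not given here.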 The settings on record: Huh7 HCV replicon, higher = more signal, called active from +8 up or from −8 down. A general note: In ATP-based viability assays light output follows the ATP content of the culture.
A short description of assay [12]: P. aeruginosa biofilm formation inhibitors, primary screen, PAO1 strain, BacTiter-Glo luminescence, LB-PBS (AID 1144). The conditions noted are these: 12 h, higher = more signal.
Assay [13] is described as follows: CREB reporter modulators without forskolin, primary screen, cell-based, PC12, CRE-LacZ reporter, unstimulated (AID 1145). The conditions noted are these: no forskolin, luminescence, 4.5 h, higher = more signal, called active from +8 up or from −8 down.
A short description of assay [14]: CREB reporter modulators under forskolin, primary screen, cell-based, PC12, CRE-LacZ reporter, forskolin-stimulated (AID 1146).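 Further: PC12 cells with 6xCRE LacZ reporter stimulated by forskolin 10 µM; beta-galactosidase reporter signal reflecting CREB driven transcription.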 The conditions noted are these: luminescence, 4.5 h, higher = more signal, called active from +8 up or from −8 down.
For assay [15], the target named is Streptavidin (Streptomyces avidinii) (UniProt P22629). The assay is described as follows: streptavidin binders on small-molecule microarray, primary screen, artefact control for SMM compound annotation, biophysical, 635/667 nm fluorescence (AID 1147).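 Further: signal reflects streptavidin binding to arrayed compounds as a control protein.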 The conditions noted are these: streptavidin binding, higher = more signal.
A short description of assay [16]: small-molecule binders of probe aInhba, primary screen, biochemical, small-molecule microarray, 635/667 nm fluorescence (AID 1148).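 Further: score merges 667nm spot fluorescence with signal-to-noise for antibody binding to printed compounds.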 The settings on record: higher = more signal.
Assay [17] has as its target Torsin-1A (Homo sapiens) (UniProt O14656). The assay is described as follows: torsin A binders from cell lysate, primary screen, small-molecule microarray, wild-type, 635/667 nm (AID 1149). The settings on record: COS7 hTOR1A-WT lysate, 635 nm fluorescence, higher = more signal.
Assay [18] has the same target. The assay is described as follows: small-molecule binders of mutant TOR1A in lysate, primary screen, cell lysate, small-molecule microarray, COS7 lysate, 635/667 nm fluorescence (AID 1150).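 Further: score pools 667 nm emission and signal to noise measuring lysate protein binding.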 The settings on record: COS7 hTOR1A mutant lysate, 635 nm fluorescence, higher = more signal.
Assay [19] has as its system Sonic hedgehog protein (Shh). The assay is described as follows: small-molecule binders of Shh protein, primary screen, biochemical, small-molecule microarray, 635/667 nm fluorescence (AID 1151).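 Further: Shh protein binding to compounds spotted on small-molecule microarray slides; score combines spot fluorescence intensity with signal-to-noise across triplicate slides.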 The settings on record: small-molecule microarray binding, 635 nm fluorescence; higher = more signal.

Chain of Luciferin 4-monooxygenase (Photinus pyralis) (P08659 whole entry, looked up): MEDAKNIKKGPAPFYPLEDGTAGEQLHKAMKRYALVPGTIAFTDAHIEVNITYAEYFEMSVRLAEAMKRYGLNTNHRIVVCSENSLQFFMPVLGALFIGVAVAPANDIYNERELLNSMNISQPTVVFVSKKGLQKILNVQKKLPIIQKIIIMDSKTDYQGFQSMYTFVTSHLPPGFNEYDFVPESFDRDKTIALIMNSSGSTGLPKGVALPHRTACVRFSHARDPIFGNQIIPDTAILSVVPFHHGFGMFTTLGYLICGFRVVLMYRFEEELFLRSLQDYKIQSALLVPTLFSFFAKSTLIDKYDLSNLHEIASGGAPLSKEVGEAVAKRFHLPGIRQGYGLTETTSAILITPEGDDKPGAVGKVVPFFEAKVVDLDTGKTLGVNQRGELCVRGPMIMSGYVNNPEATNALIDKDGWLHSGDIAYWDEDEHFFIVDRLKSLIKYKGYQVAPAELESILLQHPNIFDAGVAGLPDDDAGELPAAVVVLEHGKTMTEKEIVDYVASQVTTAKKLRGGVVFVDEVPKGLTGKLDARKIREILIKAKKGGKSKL
Chain of Focal adhesion kinase 1 (Homo sapiens) (Q05397 whole entry, looked up): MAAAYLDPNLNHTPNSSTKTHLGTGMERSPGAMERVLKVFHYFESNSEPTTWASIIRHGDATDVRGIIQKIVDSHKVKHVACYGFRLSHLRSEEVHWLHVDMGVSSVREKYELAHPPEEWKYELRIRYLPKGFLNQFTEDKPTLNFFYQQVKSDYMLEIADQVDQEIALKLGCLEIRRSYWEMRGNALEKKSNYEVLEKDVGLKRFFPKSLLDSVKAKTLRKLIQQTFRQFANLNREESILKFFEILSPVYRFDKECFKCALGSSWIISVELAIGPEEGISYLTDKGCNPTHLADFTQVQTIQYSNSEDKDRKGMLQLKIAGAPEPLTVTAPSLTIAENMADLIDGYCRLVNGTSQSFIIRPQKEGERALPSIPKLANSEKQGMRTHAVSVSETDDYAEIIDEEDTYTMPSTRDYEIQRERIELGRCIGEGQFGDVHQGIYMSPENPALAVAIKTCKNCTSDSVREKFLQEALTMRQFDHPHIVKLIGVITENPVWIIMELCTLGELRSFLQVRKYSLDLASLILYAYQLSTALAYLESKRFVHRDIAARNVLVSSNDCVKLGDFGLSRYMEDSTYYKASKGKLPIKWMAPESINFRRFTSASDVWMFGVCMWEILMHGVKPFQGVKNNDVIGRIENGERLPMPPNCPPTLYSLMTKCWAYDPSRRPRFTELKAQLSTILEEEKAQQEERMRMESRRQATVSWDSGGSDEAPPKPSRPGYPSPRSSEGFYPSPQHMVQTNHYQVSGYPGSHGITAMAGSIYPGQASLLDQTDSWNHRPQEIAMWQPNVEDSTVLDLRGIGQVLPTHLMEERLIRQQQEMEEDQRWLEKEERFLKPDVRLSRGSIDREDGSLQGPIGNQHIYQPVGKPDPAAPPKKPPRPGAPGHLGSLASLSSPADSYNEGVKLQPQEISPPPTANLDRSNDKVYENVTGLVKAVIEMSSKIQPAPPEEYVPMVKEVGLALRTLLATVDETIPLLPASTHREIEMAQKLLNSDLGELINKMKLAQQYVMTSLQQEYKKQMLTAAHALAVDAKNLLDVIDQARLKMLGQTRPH
Chain of Follistatin (Homo sapiens) (P19883 whole entry, looked up): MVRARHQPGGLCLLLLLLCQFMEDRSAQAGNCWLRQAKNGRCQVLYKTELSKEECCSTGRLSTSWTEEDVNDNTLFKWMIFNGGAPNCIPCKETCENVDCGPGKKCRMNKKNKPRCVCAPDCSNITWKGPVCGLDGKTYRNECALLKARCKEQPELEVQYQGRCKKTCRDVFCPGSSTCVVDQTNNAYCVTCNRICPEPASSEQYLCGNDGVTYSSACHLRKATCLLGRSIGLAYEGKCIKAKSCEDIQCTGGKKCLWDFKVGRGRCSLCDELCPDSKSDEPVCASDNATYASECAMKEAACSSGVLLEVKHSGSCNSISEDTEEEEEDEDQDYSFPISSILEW
Chain of Streptavidin (Streptomyces avidinii) (P22629 whole entry, looked up): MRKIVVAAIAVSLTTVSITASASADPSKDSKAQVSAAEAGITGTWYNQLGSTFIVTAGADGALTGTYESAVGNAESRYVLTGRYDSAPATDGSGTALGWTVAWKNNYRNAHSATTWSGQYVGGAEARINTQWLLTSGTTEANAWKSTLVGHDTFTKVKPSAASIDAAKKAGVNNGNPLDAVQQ
Chain of Torsin-1A (Homo sapiens) (O14656 whole entry, looked up): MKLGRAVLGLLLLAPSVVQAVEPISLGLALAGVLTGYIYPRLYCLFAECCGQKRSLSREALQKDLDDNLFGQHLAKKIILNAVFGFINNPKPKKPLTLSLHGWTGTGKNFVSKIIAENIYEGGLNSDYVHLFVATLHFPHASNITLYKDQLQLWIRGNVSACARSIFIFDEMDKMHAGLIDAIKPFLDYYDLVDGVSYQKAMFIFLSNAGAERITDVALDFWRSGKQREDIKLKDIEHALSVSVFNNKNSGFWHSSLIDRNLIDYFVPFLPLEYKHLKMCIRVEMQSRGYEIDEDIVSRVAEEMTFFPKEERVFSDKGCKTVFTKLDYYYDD
Chain of Fibroblast growth factor 2 (Homo sapiens) (P09038 whole entry, looked up): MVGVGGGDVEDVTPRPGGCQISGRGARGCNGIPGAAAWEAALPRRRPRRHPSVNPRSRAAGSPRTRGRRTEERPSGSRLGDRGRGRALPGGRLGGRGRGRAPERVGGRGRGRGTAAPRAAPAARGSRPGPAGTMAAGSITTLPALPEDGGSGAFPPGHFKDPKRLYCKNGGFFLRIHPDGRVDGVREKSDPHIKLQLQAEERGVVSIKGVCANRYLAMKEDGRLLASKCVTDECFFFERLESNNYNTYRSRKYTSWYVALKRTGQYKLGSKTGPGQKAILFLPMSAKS

In the case of `COc1ccc(C(O)C2C=CC3C(=O)N(C)C(=O)C3N2NC(=O)OC(C)(C)C)c2ccccc12` (stereo not given), the composite z-score in assay [1] was 1.62; in assay [2] it was 1.28; in assay [3], 0.685; in assay [4] it was 0.988; in assay [5], 0.832; in [6], -0.161. Further, the composite z-score with Lefty1 is -0.33; in assay [8] it was 1.31; in [10], 0.364; in assay [15] it was 1.13; in assay [16], -0.137; with Torsin-1A (Homo sapiens) [17] it was 0.177. The composite z-score in the assay with Torsin-1A (Homo sapiens) [18] is 0.644; in [19], -0.416. Moreover, the z-score in assay [7] is -0.771; in assay [9] it was -0.9 (inactive); in assay [11], -0.144 (inactive); in assay [12], -0.0855 (inactive); in assay [13] it was 1.58 (inactive); in assay [14], -0.0415 (inactive).
In the case of `[N-]=[N+]=NCc1ccccc1[C@@H]1OC(c2ccc(OCCCO)cc2)=N[C@]1(CCS(=O)(=O)c1ccccc1)C(=O)N1CCCCC1`, the composite z-score in assay [1] came out at 0.621; in assay [2], 1.26; in assay [3], 0.0201; in assay [4], 1.08; in assay [5], 0.981; in assay [6], 0.432. For the same molecule, the composite z-score in the assay on Lefty1 came to 0.275; in assay [8], 1.02; in assay [10] it was 0.571; in [15] it was 1.19; in assay [16] it was 0.531; with Torsin-1A (Homo sapiens) [17], 0.292. For the same molecule, the composite z-score with Torsin-1A (Homo sapiens) [18] was 0.447; in assay [19] it was -0.0529. Moreover, the z-score was -0.706 in assay [7]; -0.938 (inactive) in [9]; -2.09 (inactive) in [11]; 0.406 (inactive) in [12]; 5.06 (inactive) in assay [13]; 0.243 (inactive) in [14].
For `COc1ccc([Si](C)(C)[C@@H]2[C@@H](CCn3cc(CCO)nn3)O[C@]3(C(=O)N(Cc4cccc(N5C(=O)c6cccc7cccc5c67)c4)c4ccccc43)[C@H]2C)cc1`, the composite z-score in assay [1] stood at 1.18; in assay [2], 1.16; in assay [3], 0.321; in assay [4] it was 0.556; in assay [5], 1.16; in assay [6] it was 0.672. For the same molecule, the composite z-score in the assay with Lefty1 is 1.23; in assay [8], 0.509; in assay [10], 0.206; in [15], 0.942; in assay [16] it was -0.0589; with Torsin-1A (Homo sapiens) [17] it was 0.119. The composite z-score with Torsin-1A (Homo sapiens) [18] turned out to be 0.141; in [19] it was 2.08. In addition, the z-score in assay [7] was -1.1; in [9], 0.178 (inactive); in assay [11], -7.96 (inactive); in assay [12], 0.000859 (inactive); in assay [13], 2.93 (inactive); in assay [14] it was -1.45 (inactive).
Take `O=C1OCC=C[C@H]2OC34C=CCN(CCN5CCOCC5)C(=O)[C@H]3N(CCO)C(=O)[C@@H]4[C@@H]12` (stereo not given in full): the composite z-score in assay [1] is 0.15; in assay [2], -0.204; in assay [3] it was -0.133; in assay [4], 0.368; in [5], 0.597; in [6] it was -0.219. Besides, the composite z-score in the assay with Lefty1 was 1.41; in assay [8], 0.0315; in [10], -0.38; in assay [15] it was -0.175; in [16], -0.359; with Torsin-1A (Homo sapiens) [17], -0.618. Further, the results for the composite z-score (with Torsin-1A (Homo sapiens) [18]; in assay [19]) were -0.61 and 1.93, respectively. The z-score in [7] is 0.587; in assay [9], -0.602 (inactive); in assay [11], -0.117 (inactive); in assay [12] it was 1.82 (inactive); in assay [13], 0.459 (inactive); in assay [14], 0.168 (inactive).
